# Screening data as filed in PubChem.
# PLC-gamma1 inh = inhibitors of human phospholipase C gamma1; P19174; purified PLC-gamma1, fluorogenic substrate, fluorescence; inhibition, % at 12.2 µM; actives 0.84% (n = 370,000); AID 720700
# FAS TE block = FAS thioesterase (human) inhibition. recombinant FAS-TE, OMFH fluorogenic substrate, fluorescence endpoint. actives 0.67% (n = 360,000). inhibition, % at 15 µM. AID 602261. P49327;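 active means compounds whose normalised, plate-corrected inhibition of enzyme fluorescence in the single-dose primary screen is 50% or more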;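 further: 0% = DMSO with enzyme and 100% = substrate without enzyme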
# PLCb3 inh = blocks human PLC-beta3 enzyme activity; Q01970; Purified PLC-beta3, fluorogenic substrate, fluorescence; inhibition, % at 12.2 µM; actives 0.18% (n = 370,000); in the data active means inhibition above about 11%;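 further: 0% = median of compound wells on plate and 100% = full blocker control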
# Target sequence (Q01970 whole entry, looked up): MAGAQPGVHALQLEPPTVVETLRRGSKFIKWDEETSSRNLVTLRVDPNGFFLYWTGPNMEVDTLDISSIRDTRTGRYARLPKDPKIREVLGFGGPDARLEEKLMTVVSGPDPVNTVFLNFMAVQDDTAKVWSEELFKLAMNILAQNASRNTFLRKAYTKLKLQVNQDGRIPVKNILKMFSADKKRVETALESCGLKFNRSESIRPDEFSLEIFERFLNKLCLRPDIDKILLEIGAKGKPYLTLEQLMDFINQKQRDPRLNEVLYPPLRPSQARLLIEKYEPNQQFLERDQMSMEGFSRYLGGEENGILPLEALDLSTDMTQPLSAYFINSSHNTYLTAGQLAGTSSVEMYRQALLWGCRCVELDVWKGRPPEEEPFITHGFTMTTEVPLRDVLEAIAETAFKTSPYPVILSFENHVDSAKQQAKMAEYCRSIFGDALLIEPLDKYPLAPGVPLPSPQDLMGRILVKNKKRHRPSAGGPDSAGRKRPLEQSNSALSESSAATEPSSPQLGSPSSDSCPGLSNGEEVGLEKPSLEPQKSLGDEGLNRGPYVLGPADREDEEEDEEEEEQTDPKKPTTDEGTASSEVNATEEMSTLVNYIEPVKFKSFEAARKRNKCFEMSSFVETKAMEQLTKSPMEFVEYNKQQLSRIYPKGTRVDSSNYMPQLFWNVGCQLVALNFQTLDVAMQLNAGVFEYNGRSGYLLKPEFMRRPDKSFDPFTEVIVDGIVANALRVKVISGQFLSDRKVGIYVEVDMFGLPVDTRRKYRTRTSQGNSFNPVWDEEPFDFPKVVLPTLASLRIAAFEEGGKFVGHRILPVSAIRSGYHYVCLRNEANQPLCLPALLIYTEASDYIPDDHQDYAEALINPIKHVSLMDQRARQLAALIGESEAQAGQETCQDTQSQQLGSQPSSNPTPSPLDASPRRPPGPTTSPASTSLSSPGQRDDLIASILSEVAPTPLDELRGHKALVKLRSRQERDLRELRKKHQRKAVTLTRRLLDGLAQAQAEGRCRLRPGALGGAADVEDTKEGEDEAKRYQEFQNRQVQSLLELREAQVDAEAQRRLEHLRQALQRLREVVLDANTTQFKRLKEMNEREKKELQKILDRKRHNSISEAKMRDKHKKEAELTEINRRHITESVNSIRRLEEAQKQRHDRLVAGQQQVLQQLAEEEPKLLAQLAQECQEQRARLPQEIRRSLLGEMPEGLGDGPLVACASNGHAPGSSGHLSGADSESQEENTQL
# H9c2 protect = modulators protecting cardiomyocytes from myocardial damage; H9c2 cardiomyocytes, H2O2 injury protection, ATPLite, 2 h; protection from H2O2 cell death, % at 20 µM; actives 0.63% (n = 360,000); AID 588492;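 active means compounds giving at least 50% protection of heart cells from peroxide-induced death in the single-dose screen, raw or plate-pattern-corrected value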;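 further: 0% = DMSO wells with peroxide and 100% = DMSO wells without peroxide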
# PLCgamma1 ctr = PLC-gamma1 inhibition, counter-screen for PLC-beta3 hits; inhibition, % at 12.3 µM; AID 743258; purified PLC-gamma1, fluorogenic substrate, fluorescence; shares compounds with PLC-gamma1 inh; actives 3.1% (n = 3,300)
# PLCb3 confirm = human PLC-beta3 inhibition, confirmation; shares compounds with PLC-gamma1 inh; purified PLC-beta3, fluorogenic substrate fluorescence; inhibition, % at 12.3 µM; actives 1% (n = 3,300); in the data active means inhibition above about 11%
# The depositor's hits bear a star; x = no result given. Sampled rows, rich in hits. Any-hit rate of the full collection: about 2.2%. Unless noted, no stated cut-off is given here; in the data, active means inhibition above about 9.5%; inactive means the rest.
SMILES,PLC-gamma1 inh,FAS TE block,PLCb3 inh,H9c2 protect,PLCgamma1 ctr,PLCb3 confirm
C=CCNc1cccc(Br)c1,4,-12,11*,10,-7,-3
O=C(COC(=O)c1ccc(Br)cc1)NCC1CCCO1 (stereo unspecified),5,-4,12*,-2,6,0
CN(c1ccccc1)S(=O)(=O)c1ccc(Cl)c(C(=O)Nc2ccncc2)c1,9.8*,2,2,-20,-6,-6
O=C(/C=C/c1ccccc1)NC(=S)NNC(=O)c1cccnc1,-11,-6,-11,-7,x,x
Cc1ccc(C)c(SCC(=O)NCc2ccco2)c1,0,-2,12*,-1,-8,-6
COc1ccc2[nH]c(=O)c(CN(Cc3nnnn3Cc3ccco3)C3CCCCC3)cc2c1,-2,-6,1,44,x,x
O=C(CSc1ccc(-c2cccc([N+](=O)[O-])c2)nn1)N1CCCCC1,14*,18,0,4,-2,3
CCCC(O)(CCC)C(=O)NN(C(=O)CCl)c1ccccc1,9.7*,-6,2,-8,-2,-2
O=C(c1ccc(CSc2nc3ccncc3[nH]2)cc1)N1CCN(c2cccc(Cl)c2)CC1,16*,-39,2,-24,2,1
Cc1ccc(SCc2cc(=O)n(C)[nH]2)cc1,11*,-4,6,7,-2,-3
Cc1sc2nc(C3CC3)nc(NCCNS(=O)(=O)c3ccccc3)c2c1C,9.6*,6,6,3,-2,0
COCCCN1C(=O)[C@H](CC(=O)NCC23CC4CC(CC(C4)C2)C3)[C@]2(C(=O)OC)CCCCC=C12,1,x,5,x,x,x
CN(CC(=O)Nc1c(Cl)cccc1Cl)C(=O)CCC(=O)c1ccccc1,-2,-4,-4,-3,x,x
O=C1CC(N2CCN(c3ccccc3)CC2)C(=O)N1Cc1ccc(Cl)cc1 (stereo unspecified),10*,18,0,-6,-7,-3
O=C(CSc1nnc(CNC(=O)c2c(F)cccc2F)o1)NCc1ccc2c(c1)OCO2,1,-7,-1,15,x,x
CNS(=O)(=O)c1ccc(C)c(S(=O)(=O)NC)c1,3,-10,0,-1,x,x
Cc1ccccc1NC(=S)N=Nc1c(O)n(C)c2ccc(S(=O)(=O)N3CCOCC3)cc12,0,21,5,23,x,x
Cc1cc(C)c(S(=O)(=O)N2CCCCC2)c(C)c1N(C)S(=O)(=O)c1ccccc1,11*,34,2,-5,-3,3
CN(Cc1ccccc1)C(=O)CN1C(=O)NC2(CCCCCCC2)C1=O,13*,-4,0,1,1,5
Cc1cc([N+](=O)[O-])nn1CC(=O)N1CCc2ccccc2C1,3,41,5,-1,x,x
COC(=O)[C@]12C[C@H](CC(=O)N3CCC(c4ccccc4)CC3)C(=O)N(Cc3ccccc3)C1=C[C@H](C(C)C)O[C@@H]2C1CC1,-2,x,-1,x,x,x
Cc1ccc(C(C(=O)NC2CCCC2)N(Cc2ccc3c(c2)OCO3)C(=O)Cc2cccs2)cc1 (stereo unspecified),4,35,0,20,x,x
CCCCNC(=O)C[C@H]1C[C@@]2(C(=O)OC)C(=C[C@H](C(C)(C)C)O[C@@H]2C)N(Cc2ccc(Cl)cc2Cl)C1=O,1,x,4,x,x,x
O=C(C[C@H]1C/C=C\CC[C@@H](Cc2ccc(F)cc2)C(=O)OC[C@H]2CCCN2C1=O)N[C@H](CO)Cc1ccccc1,3,-6,3,43,x,x
Cc1cccc(N2CCN(C(=O)CNC(=O)Cc3ccccc3)CC2)c1C,-1,2,-4,-4,x,x
SMILES,PLC-gamma1 inh,FAS TE block,PLCb3 inh,H9c2 protect,PLCgamma1 ctr,PLCb3 confirm
CSc1ncccc1C(=O)NC1CCCc2c1cnn2-c1ccc(C)c(C)c1 (stereo unspecified),11*,0,-8,-6,2,0
N#C/C(=C\c1ccc(OCc2ccc(Br)cc2)cc1)C(=O)Nc1cccc(C(=O)O)c1,-1,48,-6,-14,x,x
CC1(C)OC2OC(COC(=O)c3ccc([N+](=O)[O-])cc3)C3OC(C)(C)OC3C2O1 (stereo unspecified),11*,5,5,4,-1,1
CCn1cc(C(=O)NCCc2ccccc2)c(=O)c2cc(S(=O)(=O)N(C)C)ccc21,0,23,1,7,x,x
CC(=O)N1c2ccccc2C(=O)NCC1C(=O)NC(C)(C)C (stereo unspecified),-6,x,-8,x,x,x
Cc1ccc2nc(-c3cccc(Cl)c3)c(Cc3ccccc3C(F)(F)F)n2c1,-4,x,-4,x,x,x
C#CCN1CCc2onc(-c3ccccc3OC)c2C1=O,1,-5,0,-1,x,x
COc1cc(C23CCCN(CCC(C(C)(C)C)C2)C32OCCO2)cc(OC)c1OC (stereo unspecified),11*,10,2,x,2,4
CCN(CC(=O)Nc1cc(Cl)ccc1C)C(=O)C1CC1,14*,-6,1,-3,-8,-4
O=C(c1ccc(Cl)cc1)C1CCN(C(=O)c2ccccc2F)CC1,-1,-4,-5,-1,x,x
COC(=O)c1ccc(NC(=O)CN(C)S(=O)(=O)c2ccc(OC)c(C)c2)cc1,9.6*,12,-1,-8,-10,-4
CC(=O)N1CCc2cc(S(=O)(=O)NC(C(=O)Nc3ccc4c(c3)OCCO4)C(C)C)ccc21 (stereo unspecified),11*,-13,3,3,3,5
CCN(CC)S(=O)(=O)c1ccc2oc(C(=O)NC3CC3)c(C)c2c1,-3,-5,-9,-2,x,x
Cc1cc(Cl)ccc1OC(C)C(=O)N1CCCN(C(=O)C(C)Oc2ccc(Cl)cc2C)CC1 (stereo unspecified),10*,26,4,8,-5,-4
Cn1nc(C(=O)Nc2cccnc2)c2ccccc2c1=O,0,-8,4,7,x,x
N#Cc1ccc(OCC(O)CN2CCN(c3ncc(C(F)(F)F)cc3Cl)CC2)cc1 (stereo unspecified),1,21,-4,-16,x,x
